# Experimental data taken from PubChem BioAssay (NCI).
# This is part of a sample that, as a whole, favours compounds with a hit. Of some 83,000 tested, about 20% had one in any assay.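 Compound tested at a single concentration for 48 hours in 96-well plates; a percent growth value below 10 was scored as active.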 Values without a mark were called inactive. Active and inactive are the calls of the source.
# Test system: KM12 colon
# Assay: NCI-60 one-dose screen, 48 h (100 = growth as untreated, 0 = no growth, -100 = all killed)
# Conditions: 10 µM unless noted
# Description: Growth inhibition of the KM12 human tumor cell line is measured as a screen for anti-cancer activity. Cells are grown in 96 well plates and exposed to the test compound for 48 hours. Compounds are tested at a single concentration, which is 10^-5 M for most compounds. The reported endpoint is percent growth (GI% or GIPRCNT), where numbers from 0 - 100% represent growth inhibition, and numbers from -100% - 0 represent cell death. For example, a value of 40 represents 60% growth inhibition. A value of 0 means no net growth occurred over the course of the experiment. A value of -40 indicates 40% of cells at the beginning of the experiment died by the end of the experiment. A value of -100 means all cells are dead at the end of the experiment.
# NCI-60 Human Tumor Cell Lines Screen was performed using the standard one-dose NCI protocol, which is described in more detail at https://dtp.cancer.gov/discovery_development/nci-60/default.htm.
# Compounds with GIPRCNT values below 10 were considered active. Activity score was based on GIPRCNT using the following formula: […]
# Score is 0 for GIPRCNT values of 100 or above, 50 for GIPRCNT values of 0, and 100 for GIPRCNT values of -100.
row,SMILES,growth
1,CCCNC(=O)c1cn2ncnc(Nc3cc(C(=O)NC4CC4)ccc3C)c2c1C,99.6%
2,Clc1ccc(/C=C/c2cc(N3CCOCC3)c3cc(Cl)c(Cl)cc3n2)cc1,63.5%
3,Clc1nc(Cl)c2ncn(CC#CCn3cnc4c(Cl)nc(Cl)nc43)c2n1,-45.8% (active)
4,COc1cc(C(=O)NNC(=O)c2ccc(NC(=O)CCl)cc2)cc(OC)c1OC,99.7%
5,COc1cc2c3c(c1)nc(C)n3CCC2,108%
6,COc1cc(OC)c(/C=C/S(=O)(=O)Cc2ccc(OC)c(NCC(=O)O)c2)c(OC)c1,5.06% (active)
7,O=C(c1ccc(/C=C/c2n[nH]c3ccccc23)cc1)N1CCNCC1,8.09% (active)
8,O=C1OCC2=C1C(c1cccc(F)c1)c1cc3c(cc1N2CCO)OCCO3 (stereo not given),14%
9,Cc1cc2c(-c3nc4ccccn4c3N)c(O)c(O)cc2c(O)c1-c1c(C)cc2c(-c3nc4ccccn4c3N)c(O)c(O)cc2c1O,22.1%
10,Cc1ccc2oc(=O)cc(-c3cc(-c4cc5ccccc5oc4=O)nc(N)c3C#N)c2c1,65.7%
11,O=C1CC(c2cccc(F)c2)c2c(n[nH]c2-c2ccc(Cl)cc2)N1 (stereo not given),91.7%
12,CC1(O)CC(c2nc(-c3ccc4ccc(-c5ccccc5)nc4c3)c3c(N)nccn23)C1 (stereo not given),8.69% (active)
13,CSc1nc2ncnc(SC)c2[nH]1,106%
14,CN1CCN(Cc2ccc(NC(=O)c3[nH]ncc3Nc3ncnc4sc5c(c34)CCCC5)cc2)CC1,-64.3% (active)
15,CC(C)(C)C(=O)OCOP(=O)(OCOC(=O)C(C)(C)C)C1CCCN(OC(=O)c2ccccc2)C1=O (stereo not given),5.57% (active)
16,COc1ccc(C2OC(c3cc(-c4cc5ccccc5o4)nn3-c3ccccc3)=NN2C(C)=O)cc1 (stereo not given),107%
17,O=C1C=CC2(NN=C(c3ccccc3)N2c2ccccc2)c2cccc(O)c21 (stereo not given),47.3%
18,COc1ccc(S(=O)(=O)N(C(C)=O)c2ccccc2/C=C/c2cc[n+]([O-])cc2)cc1,14%
19,Cn1ccnc1C(=O)/C=C/c1ccc(CC(=O)Nc2ccc(Br)cc2)cc1,4.87% (active)
20,CC(=O)C1=C(C)NC(SCc2nnc(-c3ccc(C)cc3)o2)=NC1c1ccc(F)cc1 (stereo not given),100%

row,SMILES,growth
1,NC1(C(=O)N[C@@H](CCO)c2ccc(Cl)cc2)CCN(c2ncnc3[nH]ccc23)CC1,5.76% (active)
2,CCCCCCCCCNCCCCCCCCC,22.6%
3,COC(=O)CC[C@@H](C)[C@H]1CC[C@H]2C3CC[C@@H]4C[C@@H]5CC[C@]4(C)[C@@]3(O5)[C@H](Br)[C@@H](Br)[C@]12C (stereo not given in full),99.8%
4,COC(=O)C1=C(C(=O)OC)C23C=C(C)C1C2=C(C)C1(CC1)[C@@](C)(O)C3=O (stereo not given in full),29.6%
5,CC(=O)O[C@]1(C)C[C@H](O)[C@]2(O)C=CO[C@H](O[C@@H]3O[C@H](CO)[C@@H](O)[C@H](O)[C@H]3O)[C@@H]21,95.1%
6,Cc1cc(C(O)CN(C)C)cc2c1ccc1cc(C(C)C)ccc12 (stereo not given),-95.5% (active)
7,Cc1ccc(N=C2CSc3nnc(-c4csc5c4CCCC5)n3N2)cc1,24%
8,Nc1nc(Nc2ccccc2)c(C=Nc2ccccc2)c(=O)[nH]1,98.6%
9,O=C(N/N=C/c1ccc(Cl)cc1)c1cc(-c2cc3ccccc3o2)nn1-c1ccccc1,102%
10,CCc1nc(C(N)=O)c(Nc2ccc(N3CCC(N4CCN(C)CC4)CC3)c(OC)c2)nc1NC1CCOCC1,13.8%
11,Cc1cc2c(-c3nc4ccccn4c3NC34CC5CC(CC(C5)C3)C4)c(O)c(O)cc2c(O)c1-c1c(C)cc2c(-c3nc4ccccn4c3NC34CC5CC(CC(C5)C3)C4)c(O)c(O)cc2c1O,19.8%
12,COc1ccc(-n2c(=O)c3ccccc3n(Cc3ccc(C(=O)NO)cc3)c2=O)cc1,-32.9% (active)
13,FC(F)(F)c1ccc(CNc2ccc(Cc3c[nH]c4ncc(Cl)cc34)cn2)cn1,7.06% (active)
14,O=c1nc2c(-c3nc4ccccc4s3)n[nH]n2c2sc3c(c12)CCCC3,96.7%
15,COC(=O)[C@H](C)NC(=O)[C@@H](OC)[C@@H]1Cc2cc3cc(OC4CC(OC5CC(O)C(O)C(C)O5)C(O)C(C)O4)c(C)c(O)c3c(O)c2C(=O)[C@H]1OC1CC(OC2CC(OC3CC(C)(O)C(O)C(C)O3)C(O)C(C)O2)C(O)C(C)O1 (stereo not given in full),5.08% (active)
16,CN(N)c1nc2sc3c(c2c(=O)[nH]1)CCCC3,95.7%
17,CCCCCC(=O)OCc1ccc(Cl)c(Cl)c1,103%
18,COc1ccc2c(c1OC)C(=O)O[C@@H]2[C@H]1c2c(c(C#CC#Cc3ccc(F)c(F)c3)c3c(c2OC)OCO3)CCN1C,83%
19,CNC(=O)c1nn(C)c2c1C(C)(C)Cc1cnc(Nc3ccc(N4CCN(C)CC4)cc3)nc1-2,0.555% (active)
20,NC(=O)c1n[nH]n2c1nc(=O)c1c3c(sc12)CCCC3,104%
